DT40 TDP1 CPT: DT40-hTDP1 cell growth loss with CPT; chicken DT40 Tdp1-/-;hTDP1 cells + 20 nM CPT, ATP luminescence, 48 h; Potency, µM (titrated, usually from 46.2 µM), for the others: top-dose activity change, negative = growth inhibition, usual class: inhibitors; hit rate 12% among 420,000; AID 686979; note: nearly all actives have a fitted effect of over 55% in size
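Cell growth measured by CellTiter-Glo luminescence after a minimum 48 h, 37 C compound exposure with 20 nM CPT in Tdp1-knockout DT40 cells stably expressing hTDP1, seeded 400/well; qHTS titration format.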
PLK1 PBD block: inhibitors of human PLK1 polo-box domain binding. Potency, µM, without a hit: max response, negative = inhibition, actives largely listed as inhibitors. hit rate 2.8% among 360,000. Plk1 PBD binding of FITC phosphopeptide, fluorescence polarization; note: series mostly up to about 57 µM; nearly all actives have a fitted effect of over 65% in size
Target sequence (P53350 whole entry, looked up, the tested form may be a part): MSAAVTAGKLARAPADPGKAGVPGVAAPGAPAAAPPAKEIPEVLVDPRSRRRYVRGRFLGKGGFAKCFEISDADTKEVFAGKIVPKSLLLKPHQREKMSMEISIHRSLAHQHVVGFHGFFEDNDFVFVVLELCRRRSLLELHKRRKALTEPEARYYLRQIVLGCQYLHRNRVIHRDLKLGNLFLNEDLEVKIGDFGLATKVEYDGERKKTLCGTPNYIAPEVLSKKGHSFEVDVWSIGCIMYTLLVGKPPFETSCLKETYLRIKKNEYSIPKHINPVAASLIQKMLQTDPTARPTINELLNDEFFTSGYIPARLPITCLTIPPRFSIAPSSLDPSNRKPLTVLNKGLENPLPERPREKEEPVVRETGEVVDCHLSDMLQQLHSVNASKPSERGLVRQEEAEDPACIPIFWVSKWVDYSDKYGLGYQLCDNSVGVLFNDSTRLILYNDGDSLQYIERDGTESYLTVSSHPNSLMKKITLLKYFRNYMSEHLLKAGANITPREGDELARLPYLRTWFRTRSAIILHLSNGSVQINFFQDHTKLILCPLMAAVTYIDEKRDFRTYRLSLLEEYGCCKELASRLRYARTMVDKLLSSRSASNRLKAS
TDP1 block: blocks human tyrosyl-DNA phosphodiesterase 1. recombinant TDP1, AlphaScreen DNA substrate cleavage. Potency, µM (series often up to 130 µM), inactives show at the top dose activity change, negative = inhibition, actives largely listed as inhibitors. hit rate 0.28% among 350,000; note: nearly all actives have a fitted effect of over 40% in size
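Recombinant human Tdp1 (E. coli-expressed, 1 nM final) preincubated with compounds 15 min at room temperature, then 5'-biotin/3'-phosphotyrosine-FITC DNA substrate (15 nM final) added for 5 min. AlphaScreen beads (10 ug/ml final) added 10 min; cleavage lowers signal.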
GCN5L2 inh: GCN5L2 (KAT2A) acetyltransferase inhibition | GCN5L2 HAT assay, ThioGlo1 CoA-SH fluorescence | Potency, µM (top dose mostly 58.9 µM), inactives show top-dose activity change, negative = inhibition, hits mostly inhibitors | hit rate 0.21% among 390,000
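GCN5L2 (20 nM) in 50mM HEPES pH 7.5, 0.1mM EDTA, 0.01% Tween-20 preincubated 15 min with compounds at room temperature. Reaction started with H3(1-25) 75uM, acetyl-CoA 70uM, ThioGlo1 50uM; CoA-thiol fluorescence (Ex340/Em540) read at 0 and 20 min.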
DT40 TDP1 no CPT: qHTS for Inhibitors of human tyrosyl-DNA phosphodiesterase 1 (TDP1): qHTS in cells in absence of CPT. DT40 Tdp1-/- hTDP1 cells, no CPT, ATP luminescence, 48 h. Potency, µM (series often up to 46.2 µM), inactives show at the highest dose activity change, negative = growth inhibition, actives largely listed as inhibitors. hit rate 15% among 420,000; note: nearly all actives have a fitted effect of over 55% in size
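Chicken DT40 Tdp1-/- cells stably complemented with human TDP1 were seeded at 400 cells/well with DMSO in place of 20 nM camptothecin. After compound pinning, cells grew at least 48 hr at 37 °C; viability read by CellTiter-Glo luminescence.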
VDR inhibitor: vitamin D3 receptor (human) inhibition; P11473; VDR-SRC2-3 peptide fluorescence polarization, 2 h; Potency, µM, for inactives: max response, negative = inhibition, actives largely listed as inhibitors; hit rate 0.93% among 400,000; AID 504847
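Signal is fluorescence polarization, reporting how far test compounds block the interaction of VDR with the SRC2-3 coregulator peptide after a 2 h room-temperature incubation.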
* hit, by the source's call; ? = inconclusive; . = not tested or not shown; [ ] = another dose, or the depositor's remark. The list is not random: actives were taken first. Their share in the collection is about 18%. Calls come from the whole dose curve; as a rule, active = well fitted curve in the direction sought with a large enough effect; inconclusive = small, poorly fitted or top-dose-only effect, or another doubt; inactive = no such curve, though single readings can be large; an effect the other way counts as inactive or inconclusive. % is set by controls: 0 for no effect and ±100 for the full control effect; potency is the fitted concentration of half-maximal effect.

SMILES	DT40 TDP1 CPT	PLK1 PBD block	TDP1 block	GCN5L2 inh	DT40 TDP1 no CPT	VDR inhibitor
CCOC(=O)N1CCN(C(=O)CN(C2CCCCC2)S(=O)(=O)c2ccc(C)cc2)CC1	?	-2%	3%	-6%	?	5%
O=C1CCCCCN1Cc1ccccc1	-7%	30µM*	5%	-27%	-20%	-16%
O=C(O)c1cc([N+](=O)[O-])c(NCCC2=CCCCC2)c([N+](=O)[O-])c1	-10%	-15%	-4%	-23%	-2%	?
Cc1cccc(OCc2ccc(-c3nc(C#N)c(N4CCC(C(N)=O)CC4)o3)o2)c1	16µM*	.	11%	-10%	?	-1%
CC(C)(C)c1nnc(NC(=O)Nc2ccc(Cl)cc2)s1	?	-2%	2%	4%	16µM*	0%
COCCSc1nc2sc3c(c2c(=O)n1-c1ccccc1)CCN(C)C3	?	-5%	7%	0%[0.501 µM]	-8%	-12%
O=C(Nc1ccc([N+](=O)[O-])cc1)C1COc2ccccc2O1 (stereo unspecified)	-7%	-21%	.	-16%	-24%	-13%
CCN(CC)C(=O)Cn1c(=O)n(-c2ccc(C)c(C)c2)c(=O)c2c(C)c(C(=O)N(CC)CC)sc21	-13%	.	8%	-2%	-3%	-4%
C=CC[C@H](CC(=O)NCCO)C(=O)N[C@@H](COC(=O)[C@H](CC=C)CC(=O)OC(C)(C)C)Cc1ccccc1	?	-7%	0%	0%	-20%	-21%
CC(NC(=O)c1ccc2c(c1)OCO2)C(c1cccs1)N1CCOCC1 (stereo unspecified)	?	-6%	4%	0%	-2%	1%
CCCCCCCc1ccc(C2NC(=S)NC3=C2C(=O)c2ccccc23)cc1 (stereo unspecified)	16µM*	21µM*	.	3%	?	?
Cc1c(C(=O)NN2CCCCC2)nn(-c2ccc(Cl)cc2Cl)c1-c1ccc(Cl)cc1	?	.	6%	34%	19µM*	?
COc1ccccc1CNc1nc(Nc2ccc(C)cc2C)c2sccc2n1	15µM*	-6%	.	.	7.3µM*	.
c1ccc(-c2cc3c(N4CCCCC4)ncnc3s2)cc1	-39%	-9%	2%	-10%	?	-6%
CCCOc1ccc(C(=O)N2CCN(c3ccc(N)cc3Cl)CC2)cc1	23µM*	-15%	9%	-17%	21µM*	6%
Cn1nnnc1SCCNCc1ccccc1F	-14%	-2%	5%	15%	-6%	15%
CC(C)CC1C(=O)N(Cc2cn(CCC3OCCO3)nn2)CCS(=O)(=O)N1Cc1ccc(-c2ccc(F)cc2)cc1 (stereo unspecified)	?	6%	.	.	23µM*	.
COC(=O)c1cc(=O)c2ccc(OC)cc2o1	-2%	1%	2%	-3%	1%	-6%
CN1CCN(c2ccc(CNC(=O)c3ccco3)cc2)CC1	-7%	-10%	0%	2%	-3%	10%
O=C(Nc1ccc(N2CCN(C(=O)c3ccc(Cl)cc3)CC2)cc1)c1ccc2c(c1)OCCO2	13µM*	0%	5%	-6%[0.501 µM]	23µM*	9%
CCn1cc(C(=O)NCCc2ccccc2)c(=O)c2cc(S(=O)(=O)N3CCc4ccccc4C3)ccc21	?	.	2%	-2%	21µM*	-9%
COc1cc2nc(N3CCN(C)CC3)nc(NC3CC3)c2cc1OC	11µM*	.	.	.	10µM*	.
CN(C)c1ccc([C@@H]2[C@@H]([N+](=O)[O-])[C@H]3C=Cc4ccccc4N3[C@H]2C(=O)c2ccc(Cl)cc2)cc1	6.5µM*	-1%	8%	-6%	7.3µM*	-20%
Cc1cccc(NC(=O)C2CCC(CNS(=O)(=O)c3csc(C(N)=O)c3)CC2)c1C (stereo unspecified)	-15%	.	0%	-6%	17%	6%
